High-throughput results from PubChem BioAssay.
PI4K2A block: qHTS for small molecular inhibitors of PI4K2A; AID 1346378, 2018; hit rate 0.13% among 420,000; activity change, negative = inhibition, % at 76.9 µM; purified PI4K2A, ADP-Glo luminescence, 1 h; hits give low values; Phosphatidylinositol 4-kinase type 2-alpha (Homo sapiens), Q9BTU6; in the data active = activity change below about -50%; inconclusive = mostly about -30% to -49%
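Compounds are screened against recombinant PI4K2A using PI as substrate and ATP, the latter dispensed at 300 microM. Reactions run one hour at ambient temperature before ADP-Glo detection; full inhibition defined by wells lacking enzyme.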
rTrxR1 inhibitor: qHTS Assay for Inhibitors of Mammalian Selenoprotein Thioredoxin Reductase 1 (TrxR1): qHTS; Thioredoxin reductase 1, cytoplasmic (Rattus norvegicus), O89049; recombinant rTrxR1, NADPH fluorescence consumption, selenite substrate; Potency, µM (titrated, usually from 114 µM), usual class: inhibitors; hit rate 1% among 390,000; note: nearly all actives have a fitted effect of over 65% in size
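Rat TrxR1 (90 nM in the dispensed reagent) was pre-reduced with 400 uM NADPH for 5 min at room temperature, then incubated with compound for 15 min. After 400 uM selenite was added, NADPH fluorescence (Ex 340/Em 450 nm) was followed for 8 min.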
TrxR1 substrate: qHTS Assay for Substrates of Mammalian Selenoprotein Thioredoxin Reductase 1 (TrxR1): qHTS; Thioredoxin reductase 1, cytoplasmic (Rattus norvegicus), O89049; purified TrxR1 substrate turnover, NADPH consumption readout; Potency, µM (titrated, usually from 114 µM); hit rate 0.01% among 390,000; AID 588456, 2011; note: nearly all actives have a fitted effect of over 50% in size
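Rat TrxR1, dispensed at 90 nM, was prereduced with 400 uM NADPH (final) for 5 min at ~22 deg C, then incubated with compound 15 min before 400 uM selenite. A first-read NADPH fluorescence drop versus no-compound background flagged substrates.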
LDHA inh: qHTS assay for inhibitors of human lactate dehydrogenase | L-lactate dehydrogenase A chain (Homo sapiens), P00338 | purified LDHA, NADH/diaphorase-resazurin fluorescence; hits give low values | activity change, % (values are at about 110 or 230 µM) | hit rate 0.15% among 480,000 | AID 1347041, 2019; in the data active = activity change below about -30%; inconclusive = mostly about -25% to -30%
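Resorufin fluorescence (ex540/em590), read at 0 and 20 min after diaphorase/resazurin addition, reports the NADH left after a 5 min room-temperature reaction of 2 nM human LDH5 with 0.06 mM NADH and 0.2 mM pyruvate.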
a7 integrin act: qHTS for Activators of Integrin-Mediated Alleviation for Muscular Dystrophy | alpha7betagal myoblasts, beta-gal FDG fluorescence, 48 h | Potency, µM (highest dose often 38.3 µM), usual class: activators | hit rate 0.064% among 350,000 | AID 624291, 2012; note: nearly all actives have a fitted effect of over 60% in size
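alpha7betagal+/- myoblasts (passage 13, 250/well) treated 48 h at 37C with compounds at 1:260 dilution of DMSO stock. Lysed, then beta-galactosidase activity read as FDG fluorescence (ex 480/em 540) after 30 min, with pre-read for autofluorescence.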
GALK inhibitor: qHTS Assay for Inhibitors of Human Galactokinase (GALK) | Purified GALK, Kinase-Glo residual ATP luminescence | hit rate 0.007% among 270,000 | P51570 | Potency, µM (series often up to 57.5 µM), actives largely listed as inhibitors
Target sequence (P51570 whole entry, looked up): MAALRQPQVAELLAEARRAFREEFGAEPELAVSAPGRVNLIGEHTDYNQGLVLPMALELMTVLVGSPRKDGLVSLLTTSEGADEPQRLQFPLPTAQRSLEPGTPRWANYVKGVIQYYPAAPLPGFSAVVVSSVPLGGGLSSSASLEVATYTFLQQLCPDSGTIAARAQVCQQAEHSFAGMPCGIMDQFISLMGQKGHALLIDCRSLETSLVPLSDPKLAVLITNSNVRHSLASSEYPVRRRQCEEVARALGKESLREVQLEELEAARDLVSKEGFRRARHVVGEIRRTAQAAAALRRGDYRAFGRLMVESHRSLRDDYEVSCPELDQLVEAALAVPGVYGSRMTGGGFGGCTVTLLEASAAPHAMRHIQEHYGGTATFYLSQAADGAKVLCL
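ATP-depletion format; final 35 uM ATP, 100 uM D-galactose, 5 nM enzyme; pH 8.0 HEPES/Mg2+ buffer; 60 min RT; luminescence read 10 min after detection reagent.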
Numbers stand for hits; . = inactive; ? = inconclusive; / = no result shown. The list is not random: actives were taken first. Their share in the collection is about 1.1%. Unless noted, calls come from the whole dose curve; as a rule, active = well fitted curve in the direction sought with a large enough effect; inconclusive = small, poorly fitted or top-dose-only effect, or another doubt; inactive = no such curve, though single readings can be large; an effect the other way counts as inactive or inconclusive.

SMILES	PI4K2A block	rTrxR1 inhibitor	TrxR1 substrate	LDHA inh	a7 integrin act	GALK inhibitor
Clc1ccccc1OCCCCN1CCCC1	.	.	.	.	.	.
COCCN1C(=O)c2oc3ccccc3c(=O)c2C1c1ccc(C(=O)OC)cc1 (stereo unspecified)	.	.	.	.	.	.
OCCC#CCN1CCCCC1	/	/	/	.	/	/
O=C(O)c1ccc(-c2cc3ccccc3oc2=O)cc1	/	/	/	.	/	/
O=c1ccc(NS(=O)(=O)c2ccc(Cl)cc2)cn1Cc1ccc(Cl)c(Cl)c1	-59.2	?	.	.	.	.
O=C(C=C1SCCS1)/C=C/c1ccco1	.	40µM	.	.	.	.
N#Cc1nc(-c2cccs2)oc1N1CCN(c2ccccc2)CC1	.	.	.	.	?	.
O=C(NCCNS(=O)(=O)c1cccc2nonc12)c1ccc2[nH]ccc2c1	/	/	/	.	/	/
N#Cc1nc(-c2ccc(F)cc2)oc1N1CCN(c2ccccc2)CC1	/	/	/	.	/	/
NC(=O)COc1ccccc1	.	.	.	.	.	.
O=C(CCl)c1cc2c3c(c1)CC(=O)N3CCC2	.	89.1µM	.	.	.	.
C/C(=N\NS(=O)(=O)c1ccc(Cl)c([N+](=O)[O-])c1)c1ccc(C)o1	.	40µM	.	.	.	.
CCS(=O)(=O)c1ncc(Cl)c(C(=O)Nc2c(C(=O)Nc3cccc(C)c3)oc3ccccc23)n1	.	.	.	.	/	/
O=C(NCC(c1ccco1)S(=O)(=O)c1ccc(Cl)cc1)c1ccccc1F (stereo unspecified)	.	14µM	.	.	/	/
COc1ccccc1CCN1COc2c(cc3c(C)c(C)c(=O)oc3c2C)C1	.	89.1µM	.	.	/	/
O=C(Nc1ccccc1F)C1Sc2nnc(-c3ccccc3)n2NC12CCCCC2 (stereo unspecified)	/	/	/	.	/	/
CC1=C2C(=O)CC(c3cccc(Cl)c3)CC2=Nc2ccccc2N1 (stereo unspecified)	/	/	/	.	/	/
COc1ccc(/C=C2/C(=O)ON=C2C)cc1Br	.	.	.	.	.	.
CNc1c(NS(=O)(=O)c2c(C)noc2C)c(=O)oc2ccccc12	/	/	/	.	/	/
CC(Sc1n[nH]c(-c2cccs2)n1)C(=O)Nc1cc(Cl)cc(Cl)c1 (stereo unspecified)	/	/	/	.	/	/
CCc1nnc(NS(=O)(=O)c2ccc(NC(=S)NC(=O)/C=C/c3ccc([N+](=O)[O-])cc3)cc2)s1	.	.	.	.	.	/
O=C(/C=C/c1ccccc1)/C=C/c1ccccc1	.	56.2µM	.	.	.	.
COc1ccc(CCNC(=O)CN(c2ccc(F)c(Cl)c2)S(C)(=O)=O)cc1OC	/	/	/	.	/	/
CCCOC(=O)c1nc2ccccc2nc1NCc1ccc2c(c1)OCO2	/	/	/	.	/	/
COc1ccc(-c2cc(C(=O)Nc3c(Cl)cc(Cl)cc3Cl)c3ccccc3n2)cc1OC	.	79.4µM	.	.	.	.
SMILES	PI4K2A block	rTrxR1 inhibitor	TrxR1 substrate	LDHA inh	a7 integrin act	GALK inhibitor
O=C(Nc1cc([N+](=O)[O-])ccc1O)c1cccc(NC(=O)c2ccco2)c1	.	.	.	-45	.	.
CN1c2ccccc2C(C)(C)C12CC(CCl)=NO2 (stereo unspecified)	.	25.1µM	.	.	.	.
CCOC(=O)C1=C(CN(Cc2ccco2)C2CCCC2)NC(=O)NC1c1ccc(C)cc1 (stereo unspecified)	/	/	/	.	/	/
Cc1ccc2c(c1)N(C(=O)Nc1ccc(Br)cc1F)CC(C)O2 (stereo unspecified)	/	/	/	.	/	/
Cc1nc(SCC(=O)c2ccccc2)c(C#N)c(-c2ccco2)c1C(=O)NCc1ccco1	?	50µM	.	.	.	.
O=C(NCC1(N2CCOCC2)CCCCC1)c1nn(-c2ccccc2)c(=O)c2ccccc12	/	/	/	.	/	/
O=C(N/N=C/c1ccccn1)c1cc(-c2ccc3ccccc3c2)n[nH]1	.	.	.	-34	.	.
Cc1oc2cc(OS(=O)(=O)c3cccs3)ccc2c(=O)c1-c1ccccc1	/	/	/	.	/	/
COc1cc(C=O)c(Br)cc1OCCc1ccccc1	/	/	/	.	/	/
CNC(=O)c1c(N)sc2c1CCCCC2	/	/	/	/	/	.
COc1cccc(-n2nc(C#N)c(Cl)cc2=O)c1	.	4µM	.	.	.	.
Cc1ccc(C(=O)COC(=O)COc2ccccc2[N+](=O)[O-])s1	.	?	.	.	.	/
CCc1nnc(NS(=O)(=O)c2ccc(NC(=S)NC(=O)/C=C/c3ccc(F)cc3)cc2)s1	.	50.1µM	.	.	.	.
N#C/C(=C\c1ccc2ccccc2n1)c1nc2ccccc2s1	/	/	/	.	/	/
O=C(O)c1nn(Cc2ccccc2)c(=O)c2ccccc12	/	/	/	-32	/	/
O=C(CN1C(=O)CC(c2ccco2)Sc2ccccc21)Nc1ccccc1F (stereo unspecified)	.	25µM	.	.	.	.
CCCS(=O)(=O)c1nc(S(=O)(=O)c2ccc(C)cc2)c(NC(C)c2ccccc2)s1 (stereo unspecified)	.	35.5µM	.	.	/	/
O=c1c(C(c2ccc(F)cc2)c2c(O)nc3n(c2=O)CCCS3)c(O)nc2n1CCCS2	.	14µM	.	.	.	.
COc1cc(C(=O)Nc2ccc3oc(C)nc3c2)cc(OC)c1OC	/	/	/	.	/	/
CCOc1ccc(C(=O)Nc2cnc3ccccc3c2)cc1OC	/	/	/	.	/	/
O=[N+]([O-])c1ccc(Oc2ccc(S(=O)(=O)Nc3ccccc3)cc2)cc1	.	.	.	.	.	.
Cc1sc(NC(=O)c2ccc(Cl)c(S(=O)(=O)N3CCOCC3)c2)nc1-c1ccc(F)cc1	/	/	/	.	/	/
O=C(Nc1ccc(N2CCN(C(=O)c3ccccc3F)CC2)cc1)c1cncc(Br)c1	.	.	.	.	13µM	.
COc1cccc(NC(=O)c2nc(S(C)(=O)=O)ncc2Cl)c1	.	8.9µM	.	.	.	.
Cc1sc2nc(CN3CCCCC3)nc(Cl)c2c1C	.	31.6µM	.	.	.	.
SMILES	PI4K2A block	rTrxR1 inhibitor	TrxR1 substrate	LDHA inh	a7 integrin act	GALK inhibitor
O=C(O)c1ccc(COc2ccccc2/C=N/O)cc1	/	/	/	.	/	/
Cc1ccc(C=C2C(=O)c3ccccc3C2=O)s1	-53	.	.	.	.	.
O=C(COC(=O)c1ccc(-c2ccc([N+](=O)[O-])cc2)o1)NC(=O)NC1CCCCC1	.	.	.	.	.	.
O=C(CCN1CCC(c2ccc(Cl)s2)=N1)c1ccc(Cl)s1	.	2.8µM	.	.	?	/
O=C(O)CN1C(=O)C2C3CC(C2C1=O)C1C(c2ccccc2)c2sc(=O)[nH]c2SC31 (stereo unspecified)	.	.	.	.	.	.
CC1CCN(Cc2nc(Cl)c3c4c(sc3n2)CCC4)CC1	.	31.6µM	.	.	.	.
CCOc1cc(CNCc2ccccc2)ccc1OCc1ccc(Cl)cc1	.	.	.	.	.	.
